Reference: PubChem BioAssay (Tox21)
“And” between values parts separate entries of the source, which are not always exact repeats. Equal values may be shown once. Inconclusive results are not listed. A call without a number means that no potency is given here. Some structures have more than one record in an assay (separate samples or runs), and their calls can disagree. The source made the active and inactive calls. Unless noted, calls come from the whole dose curve; as a rule, active = well fitted curve in the direction sought with a large enough effect in the repeat runs; inconclusive = weak or mixed curves; inactive = no such curve, though single readings can be large; an effect the other way counts as inactive or inconclusive.

Legend:
[1] = molecular target: Aryl hydrocarbon receptor (Homo sapiens) (UniProt P35869); assay: qHTS assay to identify small molecule that activate the aryl hydrocarbon receptor (AhR) signaling pathway (AID 743085); note: nearly all actives have a fitted effect of over 15% in size; note: potency is the fitted concentration of half-maximal effect;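 for activation: HG2L7.5c1 human HepG2 liver cells with stably integrated DRE-driven firefly reporter; series mostly up to about 70 µM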
In short: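 A multiplexed format paired cell viability (CellTiter-Fluor fluorescence) with AhR-dependent luciferase output (ONE-Glo luminescence) in the same wells of HepG2 DRE-luc cells after 24 h compound exposure at 37C.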

[2] = qHTS assay to identify small molecule that activate the aryl hydrocarbon receptor (AhR) signaling pathway - cell viability counter screen (AID 743086);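 note: HepG2 liver cells carrying the AhR DRE luciferase reporter; series mostly up to about 70 µM; nearly all actives have a fitted effect of over 45% in size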
In short: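 Cytotoxicity counter screen: CellTiter-Fluor signal (30 min, 37 C) in 4000 HepG2 cells/well carrying the DRE-luciferase reporter, following 24 h compound exposure at 37 C.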

[3] = molecular target: Peroxisome proliferator-activated receptor gamma (Homo sapiens) (UniProt P37231); assay: qHTS assay to identify small molecule agonists of the peroxisome proliferator-activated receptor gamma (PPARg) signaling pathway (AID 743094; active = well fitted activation curve with a large enough effect in the signal ratio in the repeat runs, not every such curve was filed as active; the % refers to the signal ratio)
In short: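 Beta-lactamase FRET fluorescence was the read-out after a 1 h room-temperature substrate step, following 17 h compound treatment at 37C of HEK293H cells expressing a UAS-driven bla reporter responsive to PPARg.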

[4] = molecular target: Peroxisome proliferator-activated receptor gamma (Homo sapiens) (UniProt P37231); assay: qHTS assay to identify small molecule antagonists of the peroxisome proliferator-activated receptor gamma (PPARg) signaling pathway (AID 743191; calls by dose curve; note: series mostly up to about 63 µM; nearly all actives have a fitted effect of over 30% in size)
In short: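 Beta-lactamase reporter under UAS control in HEK293H PPARg-bla cells; compound treatment 17 h at 37C. Read-out: fluorescence intensity after 1 h room-temperature incubation with LiveBLAzer B/G FRET substrate.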

[5] = qHTS assay to identify small molecule antagonists of the peroxisome proliferator-activated receptor gamma (PPARg) signaling pathway - cell viability counter screen (AID 743194); note: nearly all actives have a fitted effect of over 55% in size
In short: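 Viability was measured as CellTiter-Glo luminescence in GeneBLAzer PPARg UAS-bla HEK293H cells. These cells had been exposed 17 h at 37 C to compounds together with rosiglitazone at 50 nM final, with the beta-lactamase readout taken in the same wells.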

[6] = qHTS assay for small molecule agonists of the antioxidant response element (ARE) signaling pathway (AID 743202; active = well fitted activation curve with a large enough effect in the signal ratio in the repeat runs, not every such curve was filed as active; the % refers to the signal ratio; note: potency is the fitted concentration of half-maximal effect)
In short: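 An ARE-responsive beta-lactamase gene stably integrated in HepG2 cells serves as reporter. After 5 h plating and 16 h compound incubation at 37 C, fluorescence of the B/G FRET substrate was measured.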

[7] = qHTS assay for small molecule agonists of the antioxidant response element (ARE) signaling pathway - cell viability counter screen (AID 743203; calls by dose curve; note: nearly all actives have a fitted effect of over 55% in size)
In short: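 HepG2 cells carrying ARE-driven beta-lactamase; 2,000 cells/well; 5 hrs plating; compound pinned from DMSO; 16 hrs 37C/5% CO2; CellTiter-Glo added; 30 min RT; luminescence.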

[8] = qHTS assay for small molecule activators of the heat shock response signaling pathway - cell viability counter screen (AID 743209); note: nearly all actives have a fitted effect of over 50% in size
In short: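 Luminescence from CellTiter-Glo, added after the beta-lactamase FRET read, gave the viability signal. Cells were HSE-bla HeLa treated with DMSO-dissolved compounds for 5 h at 37 C following overnight plating.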

[9] = qHTS assay for small molecule activators of the heat shock response signaling pathway (AID 743210; active = well fitted activation curve with a large enough effect in the signal ratio in the repeat runs, with a control signal flat, not every such curve was filed as active; the % refers to the signal ratio;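 note: HeLa cells with beta-lactamase reporter driven by heat shock elements; series mostly up to about 63 µM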)
In short: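 In HSE-bla HeLa cells, 5 h compound incubation (37 C) precedes addition of LiveBLAzer B/G substrate; after 2.5 h at room temperature, fluorescence intensity indicates reporter induction.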

[10] = qHTS assay to identify small molecule agonists of the peroxisome proliferator-activated receptor delta (PPARd) signaling pathway - cell viability counter screen (AID 743211); note: nearly all actives have a fitted effect of over 55% in size
In short: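 Tox21 library compounds, delivered in DMSO, were incubated 17 h with PPARd-bla HEK293H cells; cytotoxicity was taken from CellTiter-Glo luminescence read 30 min after reagent addition.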

[11] = molecular target: Peroxisome proliferator-activated receptor delta (Homo sapiens) (UniProt Q03181); assay: qHTS assay to identify small molecule agonists of the peroxisome proliferator-activated receptor delta (PPARd) signaling pathway (AID 743212; calls by dose curve)
In short: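 HEK293H UAS-bla reporter cells, human PPARd system; compounds delivered in DMSO after 5 h plating, then at 37 C. Beta-lactamase FRET read, 2 h RT substrate step.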

[12] = qHTS assay to identify small molecule antagonists of the peroxisome proliferator-activated receptor delta (PPARd) signaling pathway - cell viability counter screen (AID 743213); note: nearly all actives have a fitted effect of over 50% in size
In short: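 In this counter screen, HEK293H cells carrying a UAS-beta-lactamase reporter are co-treated with test compounds and 300 nM L165041 (final) for 17 h at 37 C; cell viability is quantified by CellTiter-Glo luminescence.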

[13] = molecular target: Peroxisome proliferator-activated receptor delta (Homo sapiens) (UniProt Q03181); assay: qHTS assay to identify small molecule antagonists of the peroxisome proliferator-activated receptor delta (PPARd) signaling pathway (AID 743215; active = well fitted inhibition curve with a large enough effect in the signal ratio in the repeat runs, not every such curve was filed as active; the % refers to the signal ratio;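 note: cells stimulated with agonist L165041 at 300 nM final during compound exposure; series mostly up to about 62 µM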)
In short: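 Read-out is beta-lactamase FRET fluorescence, measured 2 h after substrate addition at room temperature. Beforehand, UAS-bla HEK293H cells carrying the PPARd reporter were exposed to compounds with L165041 at 300 nM final for 17 h at 37 C.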

[14] = molecular target: Bile acid receptor (Homo sapiens) (UniProt Q96RI1); assay: qHTS assay to identify small molecule antagonists of the farnesoid-X-receptor (FXR) signaling pathway (AID 743217; active = well fitted inhibition curve with a large enough effect in the signal ratio in the repeat runs, not every such curve was filed as active; the % refers to the signal ratio)
In short: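 HEK 293T FXR-UAS-bla, 5000 cells/well; compound + CDCA 50 uM final; 16 h, 37 °C; B/G FRET substrate 2 h RT; fluorescence.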

[15] = qHTS assay to identify small molecule agonists of the farnesoid-X-receptor (FXR) signaling pathway - cell viability counter screen (AID 743218); note: nearly all actives have a fitted effect of over 45% in size
In short: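 HEK 293T FXR-bla cells; 5 h pre-incubation, 16 h compound exposure at 37 C; LiveBLAzer substrate 2 h RT, then CellTiter-Glo 30 min RT, luminescence.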

[16] = molecular target: Bile acid receptor (Homo sapiens) (UniProt Q96RI1); assay: qHTS assay to identify small molecule agonists of the farnesoid-X-receptor (FXR) signaling pathway (AID 743220; active = well fitted activation curve with a large enough effect in the signal ratio in the repeat runs, not every such curve was filed as active; the % refers to the signal ratio)
In short: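 Beta-lactamase reporter under UAS control in GeneBLAzer FXR HEK 293T cells (5000/well) measured with LiveBLAzer FRET substrate after 2 h at room temperature. Compound exposure lasted 16 h at 37C.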

[17] = qHTS assay to identify small molecule antagonists of the farnesoid-X-receptor (FXR) signaling pathway - cell viability counter screen (AID 743221; active = well fitted cell-killing curve with a large enough effect in the repeat runs, not every such curve was filed as active; note: nearly all actives have a fitted effect of over 50% in size)
In short: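 Cytotoxicity is taken from ATP luminescence (CellTiter-Glo, 30 min, room temperature) in FXR-bla HEK 293T cells previously incubated 16 h at 37 C with compound and chenodeoxycholic acid at 50 uM final.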

[18] = molecular target: Vitamin D3 receptor (Homo sapiens) (UniProt P11473); assay: qHTS assay to identify small molecule agonists of the vitamin D receptor (VDR) signaling pathway (AID 743222; calls by dose curve)
In short: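 VDR-bla cells, 2,000/well; 4 h preincubation 37C; cpd (DMSO) 16 h; LiveBLAzer B/G substrate 2 h RT; fluorescence intensity read.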

[19] = molecular target: Vitamin D3 receptor (Homo sapiens) (UniProt P11473); assay: qHTS assay to identify small molecule antagonists of the vitamin D receptor (VDR) signaling pathway (AID 743223; active = well fitted inhibition curve with a large enough effect in the signal ratio in the repeat runs, not every such curve was filed as active; the % refers to the signal ratio)
In short: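 Quantitative HTS in VDR-bla reporter cells stimulated with 1alpha,25-dihydroxyvitamin D3, 3 nM final. Compound exposure 16 h, 37C, 5% CO2. Read-out: beta-lactamase FRET substrate fluorescence, 2 h RT.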

[20] = qHTS assay to identify small molecule agonists of the vitamin D receptor (VDR) signaling pathway - cell viability counter screen (AID 743224); note: series mostly up to about 63 µM; nearly all actives have a fitted effect of over 50% in size
In short: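 Luminescence from CellTiter-Glo, read after 30 min at room temperature, reports viability of VDR-bla cells treated with compounds for 16 h at 37C in the wells used for the beta-lactamase FRET read.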

Bile acid receptor (Homo sapiens), sequence (Q96RI1 whole entry, looked up): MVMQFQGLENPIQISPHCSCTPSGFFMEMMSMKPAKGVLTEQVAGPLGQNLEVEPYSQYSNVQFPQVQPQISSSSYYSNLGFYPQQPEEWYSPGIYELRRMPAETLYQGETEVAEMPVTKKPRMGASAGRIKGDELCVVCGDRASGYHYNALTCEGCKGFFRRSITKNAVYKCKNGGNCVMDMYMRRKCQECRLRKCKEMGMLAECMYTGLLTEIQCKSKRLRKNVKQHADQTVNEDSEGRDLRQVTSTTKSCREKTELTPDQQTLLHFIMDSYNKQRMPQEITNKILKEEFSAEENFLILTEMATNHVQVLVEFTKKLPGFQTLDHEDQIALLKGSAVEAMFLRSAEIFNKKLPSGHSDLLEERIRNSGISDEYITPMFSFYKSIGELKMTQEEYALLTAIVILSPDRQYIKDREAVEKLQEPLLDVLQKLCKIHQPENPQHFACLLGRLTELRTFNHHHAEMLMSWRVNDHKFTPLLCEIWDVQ
Peroxisome proliferator-activated receptor delta (Homo sapiens), sequence (Q03181 whole entry, looked up): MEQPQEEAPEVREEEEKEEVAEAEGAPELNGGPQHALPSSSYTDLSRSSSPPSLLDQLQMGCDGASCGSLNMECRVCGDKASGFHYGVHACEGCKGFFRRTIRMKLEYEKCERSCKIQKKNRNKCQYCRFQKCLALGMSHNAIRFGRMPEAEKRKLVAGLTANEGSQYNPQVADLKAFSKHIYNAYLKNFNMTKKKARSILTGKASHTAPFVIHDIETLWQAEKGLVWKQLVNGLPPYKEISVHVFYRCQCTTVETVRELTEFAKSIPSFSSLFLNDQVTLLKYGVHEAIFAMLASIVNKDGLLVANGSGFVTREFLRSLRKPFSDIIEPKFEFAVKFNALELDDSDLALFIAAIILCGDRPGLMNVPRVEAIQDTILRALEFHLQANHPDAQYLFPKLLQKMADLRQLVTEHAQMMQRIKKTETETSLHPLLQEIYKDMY
Vitamin D3 receptor (Homo sapiens), sequence (P11473 whole entry, looked up): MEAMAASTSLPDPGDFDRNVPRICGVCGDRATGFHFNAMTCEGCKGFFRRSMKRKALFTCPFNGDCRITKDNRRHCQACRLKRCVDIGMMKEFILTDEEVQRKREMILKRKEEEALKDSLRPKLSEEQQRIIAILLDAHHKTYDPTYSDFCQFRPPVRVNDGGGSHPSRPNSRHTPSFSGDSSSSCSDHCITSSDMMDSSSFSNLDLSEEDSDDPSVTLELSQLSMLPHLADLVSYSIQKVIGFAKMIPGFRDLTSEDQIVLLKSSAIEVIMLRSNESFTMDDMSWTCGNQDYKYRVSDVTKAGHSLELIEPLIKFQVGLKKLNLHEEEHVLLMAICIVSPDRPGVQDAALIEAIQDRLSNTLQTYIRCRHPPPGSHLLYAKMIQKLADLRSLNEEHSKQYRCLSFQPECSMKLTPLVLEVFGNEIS
Peroxisome proliferator-activated receptor gamma (Homo sapiens), sequence (P37231 whole entry, looked up): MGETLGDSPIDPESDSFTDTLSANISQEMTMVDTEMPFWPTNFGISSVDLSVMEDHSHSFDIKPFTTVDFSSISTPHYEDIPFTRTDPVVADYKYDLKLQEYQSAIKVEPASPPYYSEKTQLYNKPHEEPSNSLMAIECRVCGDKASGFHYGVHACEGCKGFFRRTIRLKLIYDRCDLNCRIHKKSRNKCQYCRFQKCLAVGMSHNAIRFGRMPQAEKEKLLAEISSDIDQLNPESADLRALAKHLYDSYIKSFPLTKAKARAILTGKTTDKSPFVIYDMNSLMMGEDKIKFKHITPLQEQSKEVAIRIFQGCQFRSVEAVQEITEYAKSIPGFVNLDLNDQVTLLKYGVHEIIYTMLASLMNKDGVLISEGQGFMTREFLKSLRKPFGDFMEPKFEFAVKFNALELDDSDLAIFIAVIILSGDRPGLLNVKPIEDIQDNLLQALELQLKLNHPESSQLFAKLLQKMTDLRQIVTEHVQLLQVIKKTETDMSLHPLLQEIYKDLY
Aryl hydrocarbon receptor (Homo sapiens), sequence (P35869 whole entry, looked up): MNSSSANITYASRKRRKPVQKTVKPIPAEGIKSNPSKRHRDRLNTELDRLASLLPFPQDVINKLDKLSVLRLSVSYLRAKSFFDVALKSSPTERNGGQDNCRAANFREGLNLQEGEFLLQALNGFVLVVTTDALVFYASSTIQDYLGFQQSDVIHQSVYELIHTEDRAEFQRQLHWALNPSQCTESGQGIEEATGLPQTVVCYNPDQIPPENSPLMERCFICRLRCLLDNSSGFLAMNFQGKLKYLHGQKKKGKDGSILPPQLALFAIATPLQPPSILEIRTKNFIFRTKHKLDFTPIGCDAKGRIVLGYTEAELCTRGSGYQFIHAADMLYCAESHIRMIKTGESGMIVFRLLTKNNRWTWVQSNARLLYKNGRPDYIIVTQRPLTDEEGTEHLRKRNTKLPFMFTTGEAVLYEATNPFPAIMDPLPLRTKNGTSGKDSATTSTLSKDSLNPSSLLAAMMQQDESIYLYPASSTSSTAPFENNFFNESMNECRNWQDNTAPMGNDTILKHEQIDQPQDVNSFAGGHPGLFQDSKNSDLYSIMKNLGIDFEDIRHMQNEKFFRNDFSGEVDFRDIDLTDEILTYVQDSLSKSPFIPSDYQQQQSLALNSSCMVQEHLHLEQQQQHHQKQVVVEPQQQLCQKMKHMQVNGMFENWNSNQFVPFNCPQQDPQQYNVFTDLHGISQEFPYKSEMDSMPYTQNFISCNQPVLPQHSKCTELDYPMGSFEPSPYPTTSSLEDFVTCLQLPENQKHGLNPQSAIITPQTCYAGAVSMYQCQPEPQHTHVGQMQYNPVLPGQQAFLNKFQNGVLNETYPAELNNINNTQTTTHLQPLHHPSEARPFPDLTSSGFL

Row | Compound | Potency [1] | Potency [2] | outcome [3] | outcome [4] | outcome [5] | Potency [6] | outcome [7] | outcome [8] | outcome [9] | outcome [10] | outcome [11] | outcome [12] | outcome [13] | Potency [14] | outcome [15] | outcome [16] | outcome [17] | outcome [18] | outcome [19] | outcome [20]
1 | Nc1ccc(O)c(C(=O)O)c1 | inactive | inactive | inactive | inactive | inactive | inactive | inactive | inactive | inactive | inactive | inactive | inactive | inactive | inactive | inactive | inactive | inactive | inactive | inactive | inactive
2 | CCCN(CCC)S(=O)(=O)c1ccc(C(=O)O)cc1 | inactive | inactive | inactive | inactive | inactive | inactive | inactive | inactive | inactive | inactive | inactive | inactive | inactive | inactive | inactive | inactive | inactive | inactive | inactive | inactive
3 | CC(=O)OCC(COC(C)=O)OC(C)=O | inactive and 67.7 µM (active) | inactive | inactive | inactive | inactive | inactive | inactive | inactive | inactive | inactive | inactive | inactive | inactive | – | inactive | – | inactive | inactive | inactive | inactive
4 | Cc1ccc(O)cc1 | inactive | inactive | inactive | inactive | inactive | inactive | inactive | inactive | inactive | inactive | inactive | inactive | inactive | inactive | inactive | inactive | inactive | inactive | inactive | inactive
5 | Nc1ccc(C(=O)O)cc1 | inactive | inactive | inactive | inactive | inactive | inactive | inactive | inactive | inactive | inactive | inactive | inactive | inactive | inactive | inactive | inactive | inactive | – | – | inactive
6 | Cn1c(=O)c2[nH]cnc2n(C)c1=O | inactive | inactive | inactive | – | inactive | inactive | inactive | inactive | inactive | inactive | inactive | inactive | – | inactive | inactive | inactive | inactive | – | – | inactive
7 | CC(=O)NS(=O)(=O)c1ccc(N)cc1 | inactive | inactive | – | – | inactive | inactive | inactive | inactive | inactive | inactive | inactive | inactive | inactive | – | inactive | – | inactive | inactive | inactive | inactive
8 | CCC1(c2ccccc2)C(=O)NCNC1=O | inactive | inactive | inactive | inactive | inactive | inactive | inactive | inactive | inactive | inactive | – | inactive | – | inactive | inactive | inactive | inactive | inactive | inactive | inactive
9 | C/C=C/c1ccc(OC)cc1 | inactive | inactive | inactive | – | inactive | inactive | inactive | inactive | inactive | inactive | inactive | inactive | – | – | inactive | – | inactive | – | – | inactive
10 | NC(N)=NC(=O)c1nc(Cl)c(N)nc1N | inactive | inactive | inactive | inactive | inactive | inactive and 25.3 µM (active) | inactive | inactive | inactive | inactive | – | inactive | – | – | inactive | – | inactive | inactive | inactive | inactive
11 | O=C(O)C(=O)O | inactive | inactive | inactive | inactive | inactive | inactive | inactive | inactive | inactive | inactive | – | inactive | – | – | inactive | – | inactive | inactive | inactive | inactive
12 | O=S(=O)(O)NC1CCCCC1 | inactive | inactive | – | – | inactive | inactive | inactive | inactive | inactive | inactive | – | inactive | – | – | inactive | – | inactive | inactive | inactive | inactive
13 | O=C(O)/C=C\C(=O)O | – | – | – | – | inactive | inactive | inactive | inactive | inactive | inactive | inactive | inactive | inactive | – | inactive | – | inactive | inactive | inactive | inactive
14 | Cn1cc[nH]c1=S | – | inactive | inactive | inactive | inactive | inactive | inactive | inactive | inactive | inactive | inactive | inactive | inactive | – | inactive | – | inactive | inactive | inactive | inactive
15 | O=C(O)CCCCCCCC(=O)O | inactive | inactive | inactive | inactive | inactive | inactive | inactive | inactive | inactive | inactive | – | inactive | – | – | inactive | – | inactive | inactive | inactive | inactive
16 | CC(C)(Oc1ccc(C2CC2(Cl)Cl)cc1)C(=O)O (configuration not stated) | inactive | inactive | – | inactive | inactive | inactive | inactive | inactive | inactive | inactive | inactive | inactive | inactive | – | inactive | – | inactive | inactive | inactive | inactive
17 | O=C(O)c1cccc([N+](=O)[O-])c1 | inactive | inactive | – | – | inactive | inactive | inactive | inactive | inactive | inactive | – | inactive | – | – | inactive | – | inactive | – | – | inactive
